Measured values from PubChem BioAssay AID1259309 (ICCB-Longwood Screening Facility, Harvard Medical School, 2017).
Values joined by “and” are separate entries in the source; they are usually repeats but may differ in a detail not shown here. Identical values can stand only once. Out of some 330,000 compounds screened, about 1,800 (0.55%) were called active. The list comes from a sample in which actives are over-represented; it also holds similar structures and randomly drawn compounds. Unmarked numbers belong to inactive results. Rule as the data show it: active = growth inhibition above about 68%; inactive = the rest.

Assay: growth inhibition of ugtP-null S. aureus, primary screen, RN4220 ugtP deletion, OD600 (AID 1259309);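 also: plate controls were untreated wells for no effect and antibiotic for full effect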
Settings: 16 h, hits give high values

Row | Structure (SMILES) | growth inhibition
1 | O=C(CC1CC=CCC(Cc2ccc(F)cc2)C(=O)OCC(Cc2ccccc2)NC1=O)NC(CO)Cc1ccccc1 (centres undefined) | 5.86%
2 | CCOc1ccc2c(c1)C(c1ccc(C)cc1)=NNC(c1ccc(C)cc1)=N2 | 10.8%
3 | CCCOC(=O)Nc1sc2c(c1C(=O)OCC)CCC2 | 91.5% (active)
4 | O=C(CNC(=O)c1ccco1)NN=Cc1ccc(O)cc1O | 4.74%
5 | CCOC(=O)c1c(NC(=O)Cn2nc(C(F)(F)F)cc2C)sc2c1CCC2 | 2.33%
6 | CCC1CCCCN1C(=O)NC(CCSC)C(=O)OC (centres undefined) | 7.53%
7 | COc1cccc(C=NNc2cc(-n3nc(C)cc3-c3ccccc3)ncn2)c1O | 101% (active)
8 | Oc1ccc(C=NNc2cccc3cccnc23)c(O)c1 | 3.39%
9 | Cc1cc(C(=O)CCl)c(C)n1CC1COc2ccccc2O1 (centres undefined) | 90.8% (active)
10 | CC(=O)NC(Cc1ccccc1)C(=O)NC1CCN(c2ncccc2[N+](=O)[O-])CC1 (centres undefined) | 7.02%
11 | NC(=O)CC1NC(=O)C(CCC(=O)O)NC(=O)c2cc([N+](=O)[O-])cc(I)c2NCCCC(C(N)=O)NC1=O (centres undefined) | 5.02%
12 | Cc1ccc(OC(=O)c2ccccc2C(=O)OCC(F)(F)C(F)F)cc1 | 14.2%
13 | CCOC(=O)COc1c(C=NO)cc(Cl)cc1OC | 1.74%
14 | O=c1c2ccccc2nc(-c2ccco2)n1-c1ccc(Br)cn1 | 11.8%
15 | OCc1nc(CO)n(Cc2ccccc2)n1 | 13.4%
16 | CC(=NOC(=O)c1ccc(C)cc1)C(=O)c1ccc(Br)cc1 | 0.731%
17 | S=C(Nc1ccccc1)Nc1ccc2ccccc2c1 | -7.81%
18 | O=C(NN=Cc1ccc(-c2ccc(Cl)c(Cl)c2)o1)C(=O)N1CCCC1 | -5.08%
19 | COC(=O)C1=C(c2ccc3ccccc3c2)CC2CCC1N2C(=O)NCc1ccc(F)cc1 (centres undefined) | 12%
20 | COc1cccc(C2CC=C(C(=O)O)C(c3ccc(F)cc3)N2S(=O)(=O)c2ccc(C)cc2)c1 (centres undefined) | 24.5%

Row | Structure (SMILES) | growth inhibition
21 | CC(=NN=C1SC(CC(=O)O)C(=O)N1c1ccccc1)c1ccc(C)cc1 (centres undefined) | 7.85%
22 | CCn1c(/C=C/c2ccc([N+](=O)[O-])o2)nc2ccccc2c1=O | 11.7%
23 | O=C(CSc1nc2ccccc2c(=O)n1-c1ccc(F)cc1)NC1CC1 | 2.6%
24 | Cc1ccccc1NC(=S)NC(=O)Cc1ccc(Cl)cc1 | 67%
25 | O=C(/C=C/Nc1ccccc1)c1cnc(-c2ccccc2)s1 | -8.21%
26 | CC1CN(C(C)CO)C(=O)Cc2cc(NC(=O)CCC(F)(F)F)ccc2OC1CN(C)S(=O)(=O)c1ccc(Cl)cc1 (centres undefined) | 4.94%
27 | O=C(Nc1ccc2ccccc2c1)/C(=C/c1cccc(Br)c1)NC(=O)c1ccco1 | -9.2%
28 | Cc1ccc(OC(=O)c2cc3ccccc3o2)cc1 | 98% (active)
29 | CC(C)C(NC(=O)c1ccc(Cl)cc1)C(=O)O (centres undefined) | 0.934%
30 | OCCC1CC(O)C(O)[C@]2(OCCCc3ccccc32)O1 (some centres undefined) | 4.16% and 2.75%
31 | O=C1C(=O)N(CC2COc3ccccc3O2)c2ccccc21 (centres undefined) | -2.06%
32 | CCN(CC)CCCSc1nc2ccccc2s1 | 5.71%
33 | COc1ccc(C(CCN(Cc2ccc(OC)c(OC)c2)C(=O)CCl)c2ccccc2)cc1 (centres undefined) | 98% (active)
34 | O=C(C(=NO)n1cncn1)c1ccc(Cl)cc1Cl | 18.1%
35 | CC(=NNc1ccc(C(F)(F)F)cn1)c1ccncc1 | 1.19%
36 | COC(=O)c1ccccc1-c1ccc(C=NNc2nc(N3CCCC3)nc(N3CCCC3)n2)o1 | -8.43%
37 | O=C(CNc1ccc2ccccc2c1)NN=Cc1ccc(C(=O)O)cc1 | 1.63%
38 | COc1cc(C=NNC(=S)NCCN2CCOCC2)ccc1O | 11.5%
39 | O=C(Cc1ccccc1)NNC1CC(=O)N(c2ccc(Br)cc2)C1=O (centres undefined) | -0.3%
40 | N#CC1=C(SCc2ccc(C#N)cc2)N=C(N)C(c2nc(-c3ccccc3)cs2)C12CCCCC2 (centres undefined) | 92.2% (active)

Row | Structure (SMILES) | growth inhibition
41 | Cc1cc([N+](=O)[O-])cc(C=NNC(=O)C2COc3ccccc3O2)c1O (centres undefined) | 9.3%
42 | COc1ccc2c(c1)OC(O)(C(F)(F)C(F)F)CC2=O (centres undefined) | 99.4% (active)
43 | CC(CC(=O)N1CCN(C=O)CC1)=NNC(=O)c1ccc(Cl)cc1 | 3.18%
44 | c1ccc2c(C[n+]3csc4ccccc43)cccc2c1 | 95.1% (active)
45 | CCCCN1C(=N)N(C(C)CN2CCCC2CN2C(N)=NCC2Cc2ccccc2)CC1C(C)CC (centres undefined) | 2.45%
46 | CCOc1ccccc1C=NNC(=O)c1nnn(-c2nonc2N)c1CN1CCCCCC1 | 2.59%
47 | Cc1c(N2C(=O)CSC2=NN=Cc2ccccc2O)c(=O)n(-c2ccccc2)n1C | 7.58%
48 | Cc1nc2cc(NC(=O)CSc3nc4c(C)cccc4cc3C#N)ccc2s1 | 96.5% (active)
49 | N#CC(=NNc1ccc(Cl)cc1)C(=O)c1ccccc1 | 99.4% (active)
50 | CC(=NOC(=O)c1ccc(F)cc1)c1sc(-c2ccccc2)nc1C | -1.32%
51 | CCOC1OC(C(=O)N2CCN(Cc3ccc4c(c3)OCO4)CC2)=CC(c2cn(C(C)=O)c3ccccc23)C1CCCO (centres undefined) | -12.6% and 8.11%
52 | O=C(COC(=O)c1cc[n+]([O-])cc1)Nc1ccc(Cl)c(C(F)(F)F)c1 | -2.28%
53 | Cc1ccc(OCC(=O)NNC(=S)NCc2ccccc2)cc1 | -11.7%
54 | O=c1c2ccccc2nc(/C=C/c2ccco2)n1-c1ccccc1O | 92% (active)
55 | COc1ccc(NC(=O)/C(Cl)=C(/Cl)S(=O)Cc2ccc(C)cc2)cn1 (centres undefined) | 99.4% (active)
56 | CC(=O)C(=NNc1ccccc1)Sc1nnc(-c2ccccc2)n1-c1ccccc1 | -0.945%
57 | CCCCC(O)(CCCC)C(=O)NN=C(C)c1ccc(Cl)cc1 | -3.08%
58 | COC(=O)C1=C(C(=O)OC)C2N(C)c3ccccc3[C@@]23CC(CO)N(C(=O)c2cccs2)C3=N1 (some centres undefined) | 3.42%
59 | N#CC1=C(SCc2ccccc2)NC(=O)C(C#N)C12CCCC2 (centres undefined) | -2.16%
